Experimental data as given in PubChem BioAssay AID2013 (Sanford-Burnham Center for Chemical Genomics, 2009).
Hit rate of the full screen: of about 290,000 compounds, about 370 (0.13%) were called active. Shown is part of a subset that was picked to be rich in actives. Entries with a potency or affinity are not part of this list. Values without a mark were called inactive.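 The calls were made as follows: active = spots per cell inhibited over 60%, with over 100 cells counted and total cytoplasm intensity under 500,000; inconclusive = wells with under 100 cells, flagged as likely toxic; inactive = the rest.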

molecular target: G-protein coupled receptor 55 (Homo sapiens) (UniProt Q9Y2T6); test: GPR55 antagonists blocking LPI-driven arrestin recruitment, primary screen, imaging, U2OS, beta-arrestin-GFP, LPI agonist (AID 2013); details: U2OS GPR55 beta-arrestin-GFP translocation imaging, LPI antagonism; at 10 µM; hits give high values;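 also: U2OS cells stably carrying GPR55 and arrestin-GFP stimulated by 5 µM LPI near EC80; imaged beta-arrestin-GFP aggregate spots per cell after agonist stimulation; plate controls were LPI-stimulated DMSO wells for no effect and DMSO wells without LPI for full effect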
Sequence (Q9Y2T6 whole entry, looked up): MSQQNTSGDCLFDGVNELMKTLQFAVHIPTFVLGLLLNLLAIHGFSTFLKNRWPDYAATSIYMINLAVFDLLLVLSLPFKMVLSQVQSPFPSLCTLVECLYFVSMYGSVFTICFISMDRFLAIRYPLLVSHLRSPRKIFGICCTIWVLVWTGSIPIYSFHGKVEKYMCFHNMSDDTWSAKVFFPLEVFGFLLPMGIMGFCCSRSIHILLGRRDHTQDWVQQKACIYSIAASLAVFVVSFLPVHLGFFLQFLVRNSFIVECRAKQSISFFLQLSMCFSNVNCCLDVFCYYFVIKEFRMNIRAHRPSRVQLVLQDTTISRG

SMILES | inhibition
COc1cccc(NC(=O)C23CCC(C)(C(=O)O2)C3(C)C)c1 (stereo not drawn) | -7.9%
Cc1ccc(-n2nc(C)c(=O)c(-c3ccccc3)c2NC(=O)C(C)C)cc1 | 11.6%
COc1ccc(-c2cc(C(=O)N3CCN(c4ccccc4O)CC3)c3ccccc3n2)cc1OC | 13.3%
Cn1nc(C(=O)NCc2ccco2)c2ccccc2c1=O | -3.1%
Cc1ccc(OC(=O)c2ccc(N3CCOCC3)c([N+](=O)[O-])c2)cc1 | 2.8%
COc1ccc(NS(=O)(=O)c2ccc3nc(COc4ccc5ccccc5c4)[nH]c3c2)cc1 | 20.6%
O=C(Nc1ccc(F)cc1)c1ccccc1Oc1ccc(C(F)(F)F)cc1[N+](=O)[O-] | 24.3%
CCOc1ccc(C2(C)CC(=O)N(C)C2=O)cc1 (stereo not drawn) | 5.8%
COc1ccc2c(C)cc(SCn3nnc4ccccc4c3=O)nc2c1 | -3.7%
CCN1CCN(CCNC(=O)c2ccc3c(c2)N(Cc2ccc(F)cc2)C(=O)/C(=C/c2ccccc2)S3)CC1 | 70.3% (active)
O=C(Nc1ccc(Nc2ccccc2)cc1)c1ccc(Cl)c([N+](=O)[O-])c1 | 12%
O=C1NC2(CCCCCC2)N=C1c1ccc(Br)cc1 | 2.5%
O=C(NCc1ccccn1)c1ccc(Cl)c(S(=O)(=O)N2CCCCCC2)c1 | 21.3%
COc1ccc(C(CCNCc2ccc(N(C)C)cc2)c2ccccc2)cc1 (stereo not drawn) | 33.8%
COc1ccc(N2C(=O)CCC2=O)c(OC)c1 | 1.4%
COCCCNC(=O)c1ccc([N+](=O)[O-])c(Cl)c1 | 2.9%
CCOC(=O)CC1C(=O)NCCN1c1nc2ccc(C)cn2c(=O)c1/C=C1\SC(=S)N(CC(C)C)C1=O (stereo not drawn) | 26.9%
COc1cc(NC(=O)CN2C(=O)CN(C)C2=O)c(C)cc1[N+](=O)[O-] | 10.3%
N#Cc1c(N)nc(SCC(=O)C23CC4CC(CC(C4)C2)C3)c(C#N)c1-c1ccc(Cl)cc1 | 0.2%
Fc1ccc(-c2csc(N3CCOCC3)n2)cc1 | -10.5%
CCc1ccccc1S(=O)(=O)Cc1ccc(C(=O)N2CCN(c3ccccn3)CC2)o1 | -4.8%
O=C(O)c1ccccc1NCc1ccsc1 | -6.3%
O=C(Nc1ccccc1)C(Cl)C(=O)c1ccccc1 (stereo not drawn) | 6.1%
COCCCNC(=O)c1ccccc1-c1cc(C)no1 | -3.6%
Cc1cc(C)cc(NC2=C(N)C(=O)c3ccccc3C2=O)c1 | 6.8%
COc1ccc(C2CC(=O)c3cnn(-c4nc(C)cc(C)n4)c3C2)cc1OC (stereo not drawn) | 6.6%
COc1ccc(C)cc1NC(=O)c1ccc(OC(F)F)cc1 | 3.1%
C/C(Cl)=C\CSc1nnc2n(N)c(=O)c3ccccc3n12 | -16.2%
